Among the data in PubChem BioAssay (NCI) are growth values, retold here.

Assay in all cases: NCI-60 one-dose screen, 48 h (100 = growth as untreated, 0 = no growth, -100 = all killed)
Common to all, as to conditions: 10 µM unless noted

Experiment [1] has as its system NCI-H23 lung.
Experiment [2] deals with NCI-H226 lung.
The subject of experiment [3] is NCI-H322M lung.
Experiment [4] relates to HOP-62 NSCLC.
The test system of experiment [5] is NCI-H460 lung.
Experiment [6] relates to HOP-92 NSCLC.
Experiment [7] concerns NCI-H522 lung.
The subject of experiment [8] is A549/ATCC NSCLC.
For experiment [9], the system named is 786-0 renal.
The test system of experiment [10] is COLO 205 colon.
The subject of experiment [11] is DU-145 prostate.
In experiment [12] the test system is K-562 leukemia.
The test system of experiment [13] is MALME-3M melanoma.
For experiment [14], the system named is MDA-MB-231 breast.
Experiment [15] relates to RXF 393 renal.
For experiment [16], the system named is SF-268 CNS.
Experiment [17] has as its system SF-295 CNS.
The test system of experiment [18] is SF-539 CNS.
The subject of experiment [19] is UACC-257 melanoma.
In experiment [20] the test system is M14 melanoma.

Structures are written as SMILES. This is part of a sample that, as a whole, favours compounds with a hit. Of some 83,000 tested, about 20% had one in any assay.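 Cell lines were cultured in 96-well plates, exposed to a single compound concentration, and assessed for percent growth 48 hours later.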 Unmarked numbers belong to inactive results. Active and inactive are the calls of the source. The calls were made as follows: active = growth percent below 10; inactive = the rest.

Take `COc1cc(N2C(=O)[C@H](Cl)C2c2ccc(SC)cc2)cc(OC)c1OC` (stereo not given in full): the growth in [1] is 16.7%; in experiment [2], 53.8%; in [3], 42.9%; in [4], 23.1%; in experiment [5], 5.39% (active); in experiment [6] it was -0.311% (active). The growth in experiment [7] is -7.37% (active); in [8] it was 11.1%; in [9], -0.223% (active); in experiment [10] it was -45.6% (active); in experiment [11], 7.66% (active); in experiment [12] it was 4.94% (active). Besides, the growth in [13] was 78.4%; in experiment [14], 29.3%; in experiment [15], -16.1% (active); in experiment [16] it was 28.9%; in experiment [17], -7.12% (active); in [18], 8.03% (active). The growth in [19] was 27.3%; in [20], -2.68% (active).

For `Cn1c(C#N)ccc1-c1ccc(F)c(NC(=O)c2ccc(F)cc2)c1`, the growth in [1] was 80.6%; in experiment [2], 105%; in experiment [3], 97.9%; in [4] it was 75.8%; in experiment [5], 80.2%; in experiment [6], 70.5%. Also, the growth in [7] was 76.2%; in experiment [8], 83.2%; in experiment [9], 84.8%; in experiment [10], 90.9%; in experiment [11], 94.3%; in [12], 23.6%. Also, the growth is 91.2% in experiment [13]; 73.7% in experiment [14]; 85.3% in experiment [15]; 81.9% in experiment [16]; 68.8% in experiment [17]; 73.8% in [18]. In addition, the growth in experiment [19] is 107%; in experiment [20], 59.8%.

Consider `Cc1ccc(C2CC(c3cccc(Nc4ccncc4)c3)=Nc3c(N)nc(N)nc3N2)cc1` (stereo not given), for which the growth in experiment [1] was 56%; in [2], 88.9%; in experiment [3], 67.4%; in experiment [4] it was 86.4%; in experiment [5], 23.1%; in experiment [6], 49.8%. Also, the growth was 75.7% in experiment [7]; 28.3% in experiment [8]; 36.4% in [9]; 52.3% in [10]; 70.9% in [11]; 21.3% in [12]. The growth was 78.7% in experiment [13]; 66.1% in experiment [14]; 55.6% in experiment [15]; 63.1% in experiment [16]; 67% in [17]; 67.9% in experiment [18]. Besides, the growth in experiment [19] is 63.7%; in experiment [20], 42.3%.

On to `c1ccc(-c2c(-c3ccccc3)[n+](Cc3ccc4ccccc4c3)cn2Cc2ccc3ccccc3c2)cc1`, for which the growth in [1] was -74.9% (active); in [2] it was -75.8% (active); in experiment [3], -20.8% (active); in experiment [4] it was -86.1% (active); in experiment [5] it was -78.6% (active); in [6] it was -83.9% (active). Besides, the growth in [7] was -85.8% (active); in [8], -81.8% (active); in experiment [9], -92.2% (active); in [10] it was -86.4% (active); in [11], -96.1% (active); in experiment [12] it was -63.1% (active). Further, the growth in [13] was -82.2% (active); in [14] it was -79.4% (active); in experiment [15], -96.2% (active); in [16], -89.1% (active); in [17], -97.9% (active); in experiment [18], -88.3% (active). For the same compound, the growth in [19] was -84% (active); in experiment [20], -85.8% (active).

Consider `N[C@@H]1CCC[C@H]1NCCCCN1C(=O)c2cccc3cc([N+](=O)[O-])cc(c23)C1=O`, for which the growth in experiment [1] is 39.3%; in experiment [2], 11%; in experiment [3], 41.2%; in [4], 31.7%; in experiment [5], 6.71% (active); in experiment [6] it was 34.5%. Besides, the growth is 40.6% in [7]; 22.4% in experiment [8]; 25% in experiment [9]; 22.8% in experiment [10]; 22.2% in experiment [11]; 18.6% in experiment [12]. In addition, the growth was 57.5% in [13]; 45.1% in [14]; 32.3% in experiment [15]; 34.3% in [16]; 55.5% in [17]; 32.7% in experiment [18]. Moreover, the growth in [19] was 61.2%; in [20], 63.7%.

Turning to `Cc1[nH]c(C(=O)Nc2ccccc2OC2CCN(CCN3CCOCC3)CC2)c(Cl)c1Cl`, the growth is 97.6% in experiment [1]; 79.6% in experiment [2]; 99.9% in experiment [3]; 89.9% in experiment [4]; 108% in experiment [5]; 70.9% in [6]. The growth in experiment [7] is 47.6%; in experiment [8], 99%; in [9], 57.5%; in [10], 102%; in experiment [11], 105%; in experiment [12], 57.5%. The growth was 106% in [13]; 75.9% in experiment [14]; 83.6% in [15]; 81.5% in experiment [16]; 97.7% in [17]; 89.6% in [18]. The growth in experiment [19] was 115%; in experiment [20] it was 106%.

On to `CCn1cc(C(=O)O)c(=O)c2cc(F)c(N3CCN(CC(=O)Nc4ccccc4)C(C)C3)c(F)c21` (stereo not given), for which the growth in experiment [1] is 91.3%; in [2], 100%; in experiment [3] it was 85.7%; in [4], 101%; in experiment [5], 99.2%; in experiment [6], 97%. The growth in [7] was 92.5%; in experiment [8], 97.9%; in experiment [9], 92.5%; in experiment [10], 106%; in [11] it was 104%; in experiment [12], 87.1%. The growth is 97.9% in experiment [13]; 87.1% in experiment [14]; 101% in [15]; 93.7% in [16]; 95.3% in experiment [17]; 99.1% in [18]. Also, the growth is 102% in experiment [19] and 105% in experiment [20].

As for `Cc1ncc(C(=O)Nc2ccc(CN3CCN(C)CC3)c(C(F)(F)F)c2)cc1C#Cc1cnc(N)c2ccc(C#N)cc12`, the growth in [1] is 29.5%; in [2], 0.011% (active); in experiment [3] it was 27.9%; in experiment [4], -7.92% (active); in experiment [5], 11.2%; in experiment [6], -20.2% (active). The growth is 27.2% in [7]; 22.9% in experiment [8]; -70.1% (active) in experiment [9]; 5.29% (active) in [10]; 8.97% (active) in experiment [11]; -35.3% (active) in experiment [12]. In addition, the growth in [13] is -55.6% (active); in experiment [14], -76.5% (active); in [15] it was -64% (active); in [16] it was 16.7%; in experiment [17], 54.1%; in experiment [18] it was -0.429% (active). For the same compound, the growth in [19] was -9.1% (active); in experiment [20] it was -41.5% (active).
